From PubChem BioAssay
Activity calls are given as the source filed them. Unless noted, no rule for the calls is given here.

Experiments:
[1] = test system: XIP peptide (Xip251-270) binding; assay: XIP fragment 251-270 binding compounds – biochemical, small-molecule microarray, fluorescence 635/667 nm, 0.1 µg/mL protein, primary screen (AID 1182); settings: fluorescent protein binding, 635 nm, higher = more signal, called active from +8 up or from −8 down
XIP peptide (Xip251-270) = assay: compounds binding XIP fragment 251-270 – biochemical, small-molecule microarray, fluorescence 635/667 nm, 0.5 µg/mL protein, primary screen (AID 1183); settings: fluorescence 635 nm, higher = more signal
[2] = blood-stage malaria parasite viability loss – strain 3D7, DAPI fluorescence, 100 nL, primary screen (AID 1184);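 also: parasites grown inside human red blood cells in medium with human serum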; settings: P. falciparum 3D7 growth, 3 d, higher = more signal
[3] = biological target: Homeobox protein Hox-A13 (Mus musculus) (UniProt Q62424); assay: disruptors of Hoxa13 oligonucleotide interaction – biochemical, fluorescence polarization, labeled oligonucleotide, primary screen (AID 1185); settings: Hoxa13:DNA binding, 15 min, higher = more signal, called active from +8 up or from −8 down
[4] = blockers of DNA damage checkpoint Chk1 activation – imaging, HeLa, hydroxyurea, phospho-Chk1 antibody, percent positive cells, primary screen (AID 1186); settings: hydroxyurea-induced phospho-Chk1 immunofluorescence imaging, higher = more signal
[5] = blockers of DNA damage checkpoint Chk1 activation – imaging, HeLa, hydroxyurea, phospho-Chk1 nuclear intensity, primary screen (AID 1187); settings: hydroxyurea-induced phospho-Chk1 immunofluorescence imaging, higher = more signal

Homeobox protein Hox-A13 (Mus musculus), sequence (Q62424 whole entry, looked up): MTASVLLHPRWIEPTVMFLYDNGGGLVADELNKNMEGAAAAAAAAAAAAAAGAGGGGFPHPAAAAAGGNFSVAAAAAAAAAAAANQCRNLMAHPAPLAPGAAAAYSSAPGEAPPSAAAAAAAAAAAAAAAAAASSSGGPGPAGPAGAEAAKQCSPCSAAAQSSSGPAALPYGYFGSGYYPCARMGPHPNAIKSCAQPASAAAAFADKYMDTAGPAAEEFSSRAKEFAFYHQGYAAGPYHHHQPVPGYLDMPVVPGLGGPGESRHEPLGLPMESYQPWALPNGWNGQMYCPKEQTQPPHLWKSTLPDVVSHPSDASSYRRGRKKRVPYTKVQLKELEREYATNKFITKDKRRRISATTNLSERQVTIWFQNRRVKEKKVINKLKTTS

SMILES | composite z-score [1] | composite z-score (XIP peptide (Xip251-270)) | z-score [2] | z-score [3] | z-score [4] | z-score [5]
C=CC[C@]1(C(=O)N2CCOCC2)N=C(c2ccc(OCCCO)cc2)O[C@H]1c1ccccc1CN=[N+]=[N-] | 0.349 (inactive) | 0.836 | -2.33 | -4.04 (inactive) | -0.552 (inactive) | -0.429 (inactive)
COc1ccc(C#Cc2ccc3c(c2)[C@]2(C(=O)N3)[C@H](C(=O)O)[C@H]3C(=O)O[C@H](c4ccccc4)[C@H](c4ccccc4)N3[C@@H]2c2ccc(OCCO)cc2)cc1 | 2.6 (inactive) | 0.701 | -1.78 | -5.22 (inactive) | 0.573 (inactive) | 0.862 (inactive)
COCC(=C=CC[C@@H](O)c1ccccc1OCCO)C[C@@H](O)COCc1ccccc1 | -0.581 (inactive) | 0.262 | -2.84 | -4.38 (inactive) | -1.14 (inactive) | -0.978 (inactive)
C=C(/C(=C/C[C@@H](OC(=O)c1ccncc1)c1ccccc1OCCO)c1cnc2ccccc2c1)C(C)C | 0.509 (inactive) | 0.723 | -2.55 | -4.63 (inactive) | 0.864 (inactive) | 0.737 (inactive)
COc1ccc([Si](C)(C)[C@@H]2[C@@H](CC(=O)N(CCO)Cc3ccccc3)O[C@]3(C(=O)N(C)c4c(Br)cc(C)cc43)[C@H]2C)cc1 | 0.48 (inactive) | 0.373 | -1.48 | -6.47 (inactive) | -0.743 (inactive) | -1.69 (inactive)
COCCCNC(=O)[C@@]1(C)c2ccccc2C(=O)N(c2ccc(C)cn2)[C@H]1c1ccc(CO)cc1 | -0.625 (inactive) | 0.892 | 0.563 | -1.9 (inactive) | 0.228 (inactive) | 0.554 (inactive)
COCCOC(=O)N1C(=O)[C@@]2(c3cc(C#CCC(C(=O)OC)C(=O)OC)ccc31)[C@H](C(=O)N1CCCCCCC1)[C@H]1C(=O)O[C@H](c3ccccc3)[C@H](c3ccccc3)N1[C@@H]2c1ccc(O)cc1 | 0.825 (inactive) | 0.729 | -2.22 | -0.454 (inactive) | -0.15 (inactive) | -0.367 (inactive)
NC(=O)[C@H]1[C@@H]2C(=O)O[C@@H](c3ccccc3)[C@@H](c3ccccc3)N2[C@@H](c2ccc(O)cc2)[C@]12C(=O)Nc1ccc(C#CC3(O)CCCCCC3)cc12 | 0.366 (inactive) | 0.836 | -1.85 | -1.28 (inactive) | 0.526 (inactive) | 0.301 (inactive)
O=C(O)[C@]1(CCS(=O)(=O)c2ccccc2)N=C(c2ccc(OCCCO)cc2)O[C@@H]1c1ccccc1 | 0.744 (inactive) | -0.374 | -0.212 | -4.32 (inactive) | -0.178 (inactive) | 0.06 (inactive)
CCC[C@@H]1C[C@@]1(CCC)[C@@H](NC(=O)c1ccco1)c1ccc(Cl)cc1 | 0.0025 (inactive) | -0.835 | -1.21 | -0.61 (inactive) | 0.348 (inactive) | 0.241 (inactive)
CC(C)CN1C(=O)[C@@]2(Cc3ccccc31)c1ccccc1C(=O)N(Cc1ccccc1)[C@H]2c1ccc(CO)cc1 | 2.02 (inactive) | -0.526 | -0.435 | -1.07 (inactive) | -0.0605 (inactive) | -0.197 (inactive)
[N-]=[N+]=NCc1ccccc1C[C@]1(C(=O)NCCN2CCOCC2)COC(c2ccc(OCCCO)cc2)=N1 | 0.0364 (inactive) | 0.258 | -2.09 | -4.71 (inactive) | -0.327 (inactive) | -0.625 (inactive)
O=C1C2C=CC(C(O)c3ccccn3)N(Nc3ccccc3)C2C(=O)N1c1ccccc1 (stereo not drawn) | 0.099 (inactive) | 0.116 | -0.244 | -1.65 (inactive) | -0.849 (inactive) | -0.791 (inactive)
COC(=O)[C@@]1(Cc2ccc(F)cc2)[C@H]2c3cc(C(=O)N(C)C)n(CCSCCO)c3C[C@H]2CN1C(=O)c1ccccc1 | 0.235 (inactive) | 0.0692 | -0.404 | -4.76 (inactive) | 0.511 (inactive) | 0.469 (inactive)
NC(=O)NCC#Cc1ccc2c(c1)[C@]1(C(=O)N2)[C@H](c2ccc(OCCO)cc2)N2[C@H](c3ccccc3)[C@H](c3ccccc3)OC(=O)[C@H]2[C@@H]1C(=O)N1CCN(c2ncccn2)CC1 | 0.0244 (inactive) | 0.353 | 0.149 | 0.314 (inactive) | 0.432 (inactive) | 1.09 (inactive)
COc1ccc([Si](C)(C)[C@@H]2[C@@H](CC(=O)N3Cc4ccccc4C[C@H]3CO)O[C@]3(C(=O)N(Cc4cccc(N5CCCCC5=O)c4)c4ccccc43)[C@H]2C)cc1 | 1.63 (inactive) | 0.737 | -2.91 | -2.57 (inactive) | -0.559 (inactive) | -0.304 (inactive)
C=CCC(OC(C)=O)[C@@H]1[C@@H](N(Cc2ccc(-c3ccccc3)cc2)C(=O)Cc2ccc(OC)cc2)c2cc(OCCCO)ccc2N1C(=O)c1ccc(-c2ccccc2)cc1 (stereo partly drawn) | -0.0622 (inactive) | -0.698 | -2.91 | -1.52 (inactive) | -0.244 (inactive) | 0.158 (inactive)

SMILES | composite z-score [1] | composite z-score (XIP peptide (Xip251-270)) | z-score [2] | z-score [3] | z-score [4] | z-score [5]
CO[C@H]1O[C@H](CO)[C@@H](OC(=O)Nc2cccc(F)c2)[C@H](OC(=O)Nc2ccc3c(c2)OCO3)[C@H]1OC(=O)Nc1ccc2c(c1)OCO2 | 1.87 (inactive) | 0.813 | -1.34 | -7.92 (inactive) | -0.178 (inactive) | 0.0427 (inactive)
COCC1=C([C@H](O)CCc2ccccc2)[C@H](CO)[C@@H]2C(=O)N(C)C(=O)[C@@H]2C1 | -0.328 (inactive) | 0.104 | -0.119 | -6.06 (inactive) | -0.32 (inactive) | -0.523 (inactive)
COCC(=C=CC[C@@H](O)c1ccccc1OCCO)C[C@@H](O)c1ccccn1 | 0.416 (inactive) | 0.76 | -0.991 | -6.18 (inactive) | 0.413 (inactive) | 0.289 (inactive)
O=C(CS)NCCCCCNC(=O)[C@@H]1C[C@@H]2C(=O)N3CCC[C@H]3C(=O)N2[C@@H]1c1ccc(O)cc1 | 0.262 (inactive) | 0.716 | 0.924 | -2.66 (inactive) | 0.0756 (inactive) | 0.0698 (inactive)
COC(=O)[C@@]1(Cc2ccc(OC)cc2)[C@H]2c3cc(C(=O)N4CCCC4)n(Cc4ccc(C)o4)c3C[C@H]2CN1C(=O)c1ccccc1 | 0.0373 (inactive) | 0.283 | -1.77 | -5.91 (inactive) | -0.683 (inactive) | -1.38 (inactive)
NC(=O)NCC#Cc1ccc2c(c1)[C@]1(C(=O)N2)[C@H](c2ccc(O)cc2)N2[C@H](c3ccccc3)[C@H](c3ccccc3)OC(=O)[C@H]2[C@@H]1C(=O)NC[C@H](O)c1ccccc1 | -0.0884 (inactive) | -0.294 | -0.547 | -0.93 (inactive) | -0.186 (inactive) | -0.151 (inactive)
C[N+](C)(C)CCCCCCNC(=O)[C@H]1C[C@H]2C(=O)N3CCC[C@H]3C(=O)N2[C@H]1c1cccc(OCCO)c1 | 0.883 (inactive) | 0.713 | 0.14 | -3.94 (inactive) | 0.372 (inactive) | 0.182 (inactive)
COC(=O)C(CC#Cc1ccc2c(c1)[C@]1(C(=O)N2)[C@H](C(=O)N2CCc3cc(OC)c(OC)cc3C2)[C@H]2C(=O)O[C@H](c3ccccc3)[C@H](c3ccccc3)N2[C@@H]1c1ccc(O)cc1)C(=O)OC | 0.534 (inactive) | 0.789 | -2.45 | -0.323 (inactive) | 0.297 (inactive) | 0.826 (inactive)
CCCCC(=C=CC[C@H](O)c1cccc(OCCO)c1)C[C@H](O)COCc1ccccc1 | 1.4 (inactive) | 0.752 | -1.88 | -4.78 (inactive) | -0.0835 (inactive) | 0.0554 (inactive)
COc1ccc([Si](C)(C)[C@@H]2[C@@H](CC(=O)N(CCO)Cc3ccccc3)O[C@]3(C(=O)N(Cc4ccc(N5CCOC5=O)cc4)c4ccccc43)[C@H]2C)cc1 | 2.73 (inactive) | 0.666 | -0.352 | -1.34 (inactive) | -0.269 (inactive) | 0.0764 (inactive)
[N-]=[N+]=NCc1ccccc1[C@H]1OC(c2ccc(OCCCO)cc2)=N[C@@]1(Cc1ccccc1N=[N+]=[N-])C(=O)NCCN1CCOCC1 | 0.175 (inactive) | 0.795 | -2.21 | -3.06 (inactive) | 0.0262 (inactive) | -0.0057 (inactive)
COC(=O)[C@@]1(Cc2ccc(OC)cc2)[C@H]2c3cc(C(=O)N4CCCC4)n(CCF)c3C[C@H]2CN1C(=O)c1ccccc1 | 1.24 (inactive) | 0.388 | -1.8 | -5.44 (inactive) | 0.128 (inactive) | -0.0625 (inactive)
NC(=O)[C@@H]1[C@H]2C(=O)O[C@H](c3ccccc3)[C@H](c3ccccc3)N2[C@H](c2ccccc2OCCO)[C@@]12C(=O)Nc1ccc(C#CCCO)cc12 | 0.585 (inactive) | 0.588 | 0.291 | -5.7 (inactive) | -0.266 (inactive) | -0.161 (inactive)
COCCOC(=O)N1C(=O)[C@@]2(c3cc(C#CC4(O)CCCCCC4)ccc31)[C@H](C(=O)NC[C@H](O)c1ccccc1)[C@H]1C(=O)O[C@H](c3ccccc3)[C@H](c3ccccc3)N1[C@@H]2c1ccc(OCCO)cc1 | -0.274 (inactive) | 0.624 | -1.19 | -0.375 (inactive) | 0.0542 (inactive) | 0.167 (inactive)
CC(C)(C)N1CC=CC23O[C@@H]4C=CCCOC(=O)C4[C@H]2C(=O)N(CCCO)[C@@H]3C1=O (stereo partly drawn) | -0.508 (inactive) | -1.18 | -1.75 | -5.86 (inactive) | -0.0977 (inactive) | -0.102 (inactive)
[N-]=[N+]=NCc1ccccc1C[C@]1(C(=O)NCCN2CCOCC2)N=C(c2ccc(OCCCO)cc2)O[C@H]1c1ccccc1 | 0.786 (inactive) | 0.817 | -2.42 | -6.23 (inactive) | 0.0479 (inactive) | 0.228 (inactive)
